D2 ag-1: activates the human D2 dopamine receptor | P14416 | HEK293 T-REx D2 cells, calcium flux agonist mode | activation, % at 2 µM | 340,000 tested, 0.53% active;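 active = activation over 3 SD above normal in the single-dose calcium agonist read, cut at about 30% in these data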; also: 0% is about no effect
Target sequence (P14416 whole entry, looked up): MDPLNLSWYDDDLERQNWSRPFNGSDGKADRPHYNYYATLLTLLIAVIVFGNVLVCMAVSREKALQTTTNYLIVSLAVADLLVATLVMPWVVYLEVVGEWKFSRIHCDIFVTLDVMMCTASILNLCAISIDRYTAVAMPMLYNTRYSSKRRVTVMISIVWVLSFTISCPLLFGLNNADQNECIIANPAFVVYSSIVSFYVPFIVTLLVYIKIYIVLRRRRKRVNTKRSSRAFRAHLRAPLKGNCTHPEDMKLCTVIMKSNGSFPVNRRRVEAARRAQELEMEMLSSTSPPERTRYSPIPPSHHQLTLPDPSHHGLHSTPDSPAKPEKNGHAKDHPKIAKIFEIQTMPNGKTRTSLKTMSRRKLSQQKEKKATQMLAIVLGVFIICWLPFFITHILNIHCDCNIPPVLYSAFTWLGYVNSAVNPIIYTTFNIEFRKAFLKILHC
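Tetracycline-induced HEK293 T-REx cells with force-coupled D2 receptor, plated overnight at 30 C, loaded with no-wash calcium dye. After a 10 s baseline, compound was pin-added and calcium flux read kinetically for 180 s; calcium rises flagged agonists.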
D2 PAM-1: positive allosteric modulators of human D2 dopamine receptor; DiscoveRx D2 beta-arrestin cells, luminescence, 90 min; 100% = 57 uM dopamine signal; P14416; 360,000 tested, 0.23% active; AID 624464; potentiation, % (test concentration not listed); in the data active = potentiation above about 50%; inconclusive = mostly about 30% to 49%
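D2 cells co-treated with compound plus 50 nM dopamine (EC20) for 90 min at 37 deg C to detect potentiation. Beta-arrestin recruitment was read as enzyme-fragment luminescence after 1 h at ambient temperature. Full response was set by 57 uM dopamine.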
D2 ag-2: activates the human D2 dopamine receptor. activation, % (concentration not given with the values). 360,000 tested, 0.084% active. P14416. DiscoveRx PathHunter D2 beta-arrestin, luminescence, 90 min; 100% = 57 uM dopamine signal; in the data active = activation above about 40%; inconclusive = between about 15% and that limit
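Agonist mode: compounds alone added to overnight-plated D2 PathHunter cells for 90 min at 37 C, with 57 uM final dopamine (EC100) defining full response. Beta-arrestin recruitment detected by chemiluminescent reagent, read after 1 h at ambient temperature.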
D2 antag: antagonizes the human D2 dopamine receptor; inhibition, % at 10 µM; P14416; 340,000 tested, 2% active; HEK293 TREx D2 cells, calcium flux, dopamine EC80; in the data active = inhibition above about 30%; inactive = below that, where a call was filed; also: 0% is about no effect
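HEK293 T-REx D2 cells, tet-induced, calcium dye no-wash. Cpd pintool add, 180 s kinetic, then EC80 DA, 180 s kinetic. Ca flux read.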
D2 PAM-2: positively modulates the human D2 dopamine receptor allosterically. potentiation, % at 10 µM. AID 485347. P14416. HEK293 T-REx D2, calcium flux, EC20 dopamine potentiation. 340,000 tested, 0.34% active;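 active = potentiation over 3 SD above the plate norm, cut at about 30% in these data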; also: 0% is about no effect
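Tetracycline-induced Hek293 Trex D2 cells, force-coupled to calcium, loaded with no-wash calcium dye. Compound added with 180 s kinetic read for agonism, then EC20 dopamine and a further 180 s read for potentiation.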
The depositor's hits bear a star; ? = inconclusive; · = no result shown. Hits are enriched below; roughly 2.4% of the tested compounds scored in any of these assays.

SMILES | D2 ag-1 | D2 PAM-1 | D2 ag-2 | D2 antag | D2 PAM-2
Cc1ccccc1NC(=O)CCCn1nc(C)c2c(C)n(-c3ccccc3)nc2c1=O | 0 | -8 | 3 | -8 | -3
CCOC(=O)COn1c(-n2nc(C)cc2C)nc2ccccc2c1=O | -4 | -3 | -2 | 33* | -8
CC(C)N(Cc1nc(-c2ccccc2)no1)C(=O)CCCN1C(=O)c2ccccc2C1=O | 1 | -12 | 4 | 1 | 35*
CCn1cc(C(=O)OCc2ccc(F)cc2)c(=O)c2ccc(C)nc21 | -1 | -15 | 2 | -18 | 35*
Cc1ccc(NC(=O)CCNS(=O)(=O)c2cccc3nonc23)cc1 | 0 | -5 | -3 | 31* | 26
Cc1cnc(C(=O)OCC(=O)NC(C)CCc2ccccc2)cn1 (stereo unspecified) | 0 | -1 | 3 | 34* | 15
COc1ccccc1C(=O)Nc1nnc(SCc2cc(=O)c3cc(Cl)ccc3[nH]2)s1 | · | · | · | · | -13
N#Cc1cccc(N=Cc2c(O)ccc3ccccc23)c1 | 0 | ? | 5 | -8 | 8
COc1ccccc1CC(NC(C)=O)C(=O)N1CCN(C(=O)c2cccs2)CC1 (stereo unspecified) | 7 | -7 | -2 | -6 | -10
Cc1ccc2c(c1)c(=O)c(Br)c(C)n2Cc1ccccc1 | 0 | -18 | -5 | 56* | -5
COc1ccc(S(=O)(=O)N2CCCC2CNC(=O)C(=O)NC2CCCC2)cc1 (stereo unspecified) | · | 4 | -1 | · | ·
O=c1cc(C(Cl)(Cl)Cl)oc2c1ccc1ccccc12 | 0 | 85* | 10 | 23 | -7
Cc1cc(-c2ccccc2)nc2cc(C(=O)NCc3ccco3)nn12 | 0 | -4 | -2 | 1 | 36*
CCOC(=O)Nc1sc(C(=O)N(CC)CC)c(C)c1C(=O)OCC | 1 | -11 | -6 | -11 | 45*
Cc1cccc(Nc2nc(N3CCOCC3)nc(N3CCOCC3)n2)c1 | 0 | -8 | -2 | 7 | 5
Cc1oc2ccc(O)cc2c1C(=O)c1ccc([N+](=O)[O-])cc1 | 0 | 54* | 7 | -3 | 1
NC(=O)C1CCCNC1 (stereo unspecified) | 2 | 1 | 0 | 47* | -12
CCn1cc(S(=O)(=O)c2cc(C)cc(C)c2)c(=O)c2cc(F)c(N3CCN(c4ccccc4)CC3)cc21 | 0 | · | · | · | -7
CCN(CC)CCN1C(=O)C(=O)/C(=C(/O)c2ccc(Cl)cc2)C1c1ccncc1 (stereo unspecified) | 0 | -6 | 2 | 40* | 2
CC(=O)c1ccc(NC(=O)COC(=O)CCN2C(=O)c3cccc([N+](=O)[O-])c3C2=O)cc1 | 0 | -10 | -2 | -5 | -2
COc1ccccc1-n1nnnc1SCc1cc2c(cc1Br)OCO2 | 0 | -14 | -2 | -9 | 43*
O=C(Nc1cccc(C(F)(F)F)c1)C1CC(=O)N(CCc2ccccc2)C1 (stereo unspecified) | 0 | -33 | 1 | 63* | -22
COCCn1c(-c2ccccc2)nc(=S)c2c1CC(C)(C)OC2 | 1 | 29 | -2 | 11 | 37*
COc1cc(/C=C(\C#N)c2nc3ccccc3c(=O)[nH]2)cc(OC)c1OC | · | · | · | · | -4
Cc1ccc(NC(=O)CN(C)C(=O)CSc2ncc(C(F)(F)F)cc2Cl)cc1 | -1 | -23 | -3 | 93* | -25
SMILES | D2 ag-1 | D2 PAM-1 | D2 ag-2 | D2 antag | D2 PAM-2
O=C(Nc1ccc(C(F)(F)F)cc1Cl)c1ccc(Cn2cc(Br)cn2)o1 | 2 | -6 | 2 | 37* | -22
Cc1cc(NC(=O)CS(=O)(=O)c2ccc(F)cc2)no1 | -1 | -19 | -3 | -10 | 7
CCN1CCN(C(=O)CS(=O)Cc2nc(-c3ccc(OC)cc3)oc2C)CC1 (stereo unspecified) | 0 | -4 | -5 | 40* | -14
O=C(Nc1ccc(N2CCN(Cc3ccccc3Cl)CC2)cc1)c1cccnc1 | 1 | -6 | 0 | 15 | -3
COc1ccc(C(CNC(=O)C(C)(C)Oc2ccc(Cl)cc2)N2CCCCC2)cc1 (stereo unspecified) | -1 | -45 | -3 | 86* | -30
COc1ccc(C2=Nc3ccc(C)cc3C(c3ccccc3)N2CC(=O)NN)cc1 (stereo unspecified) | 2 | -10 | 1 | 108* | -25
Clc1cccc(-c2nn3c(Cn4cnc5ccccc54)nnc3s2)c1 | 3 | -5 | -3 | 34* | 13
COc1ccc(NC(=O)Cn2c(=O)n(-c3ccc(OC)cc3)c(=O)c3sc4ccccc4c32)cc1 | -1 | · | · | · | -4
CC(c1n[nH]c(=S)n1-c1ccccc1)N1CCCCC1 (stereo unspecified) | 1 | 2 | 2 | 71* | -7
CSc1ccccc1NC(=O)CSc1n[nH]c(C)c1[N+](=O)[O-] | 0 | -6 | -2 | 41* | 0

Bioassay records (PubChem)
